The text below walks through data of PubChem BioAssay (Tox21).

Several values for one entry are separate records, joined by “and”; a condition that tells them apart may be missing. Identical values can stand only once. Results filed as inconclusive are left out. A call without a number means that no potency is given here. A structure can be active in one record and inactive in another. Activity calls are given as the source filed them. The call rests on the fitted dose curve; in most records, active means well fitted cell-killing curve with a large enough effect in the repeat runs; inconclusive means weak or mixed curves, or effect the other way; inactive means flat fitted curve, though single readings scatter.
Potency means the concentration at half of the fitted maximal effect.

A short description of the assay: qHTS RealTime-Glo MT Cell Viability Assay in HEK293 cells - 16 hour (AID 1224872). Further: nearly all actives have a fitted effect of over 50% in size. The settings on record: RealTime-Glo luminescence; series mostly up to 76.8 µM. The method, boiled down: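 Nonlytic real-time viability readout: viable cells convert prosubstrate to NanoLuc substrate, giving luminescence proportional to live cell number. HEK293, 600 cells/well, compound added after 5 h, continuous culture at 37 C.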
With `O=C(O)c1cn(-c2ccc(F)cc2)c2cc(N3CCNCC3)c(F)cc2c1=O`, the Potency entry is “inactive”.

With `NC(N)=Nc1nc(CSCC/C(N)=N/S(N)(=O)=O)cs1`, the Potency result is “inactive”.

Regarding `O=C(Oc1ccccc1)c1ccccc1O`, the Potency result was “inactive”.

Turning to `CCN1CCCC1CNC(=O)c1cc(S(=O)(=O)CC)c(N)cc1OC` (stereo unspecified), the Potency entry was “inactive”.

For the molecule `OCC(CO)N[C@H]1C[C@](O)(CO)[C@@H](O)[C@H](O)[C@H]1O`, the Potency entry is “inactive”.

As for `CCCCCCCCCCCCCC[P+](CCCC)(CCCC)CCCC`, the Potency was 5.46 µM (active) and 549 nM (active).

For `O=C(O)c1cccc(C(=O)O)c1`, the Potency entry was “inactive”.

With `CC(=O)N[C@@H](CS)C(=O)O`, the Potency entry was “inactive”.

For `CC1COC(=O)O1` (stereo unspecified), the Potency result is “inactive”.

With `c1cc(C(c2ccc(OCC3CO3)cc2)C(c2ccc(OCC3CO3)cc2)c2ccc(OCC3CO3)cc2)ccc1OCC1CO1` (stereo unspecified), the Potency entry is “inactive”.

`NC(N)=NC(=O)Cc1c(Cl)cccc1Cl`: the Potency entry is “inactive”.

With `CCCC(=O)c1ccccc1`, the Potency entry was “inactive”.

`C=C(C)C1CC=C(C)C(OC(C)=O)C1` (stereo unspecified): the Potency entry was “inactive”.

On to `CC(C)(C)NCC(O)COc1ccccc1OCC1CCCO1` (stereo unspecified), for which the Potency result was “inactive”.

Take `COC(=O)[C@H]1[C@H]2C[C@@H]3c4[nH]c5cc(OC)ccc5c4CCN3C[C@H]2C[C@@H](OC(=O)c2cc(OC)c(OC)c(OC)c2)[C@@H]1OC`: the Potency is 4.89 µM (active) and 5.65 µM (active) and 4.77 µM (active).

Regarding `c1ccc2n[nH]nc2c1`, the Potency result was “inactive”.

In the case of `CC(=O)OCCOCCOCCOC(C)=O`, the Potency result is “inactive”.

For the molecule `COC(=O)/C=C/c1ccccc1`, the Potency entry was “inactive”.

Turning to `Cc1scc2c1N(C(=O)CN1CCN(C)CC1)c1ccccc1NC2=O`, the Potency result was “inactive”.

On to `Oc1c(Cl)cc(Cl)c(Cl)c1Cc1c(O)c(Cl)cc(Cl)c1Cl`, for which the Potency result was “inactive”.

Take `Nc1nc2ccccc2[nH]1`: the Potency result is “inactive”.

For `CCN(CC)C(=S)SSC(=S)N(CC)CC`, the Potency is 89.1 nM (active) and 13.4 µM (active).

`NCCCCCC(=O)O`: the Potency entry was “inactive”.

Regarding `CC(C)(C)c1ccc(O)c(C(C)(C)C)c1`, the Potency is 34.5 µM (active).

Turning to `O=C(O)CCc1ccccc1`, the Potency result is “inactive”.

Consider `OCCN1CCNCC1`, for which the Potency is 15.8 µM (active).

Take `[Cl][In]([Cl])[Cl]`: the Potency entry was “inactive”.

`CC[C@H]1CN2CCc3cc(OC)c(OC)cc3[C@@H]2C[C@@H]1C[C@H]1NCCc2cc(OC)c(OC)cc21`: the Potency is 24.6 nM (active) and 75.6 nM (active).

On to `CC(C)CCOC(=O)c1ccc(N(C)C)cc1`, for which the Potency result was “inactive”.

On to `Cc1cc(C2(c3cc(C)c(O)cc3C)OS(=O)(=O)c3ccccc32)c(C)cc1O`, for which the Potency entry was “inactive”.

Consider `CCOC(=O)C(C)C(C)=O` (stereo unspecified), for which the Potency result was “inactive”.

Turning to `CC(C)(C)c1cc(C(C)(C)C)c(O)c(C(C)(C)C)c1`, the Potency entry is “inactive”.

In the case of `CCC[C@H](N[C@@H](C)C(=O)N1[C@H](C(=O)O)C[C@@H]2CCCC[C@@H]21)C(=O)OCC`, the Potency entry was “inactive”.

For `CC(COc1ccccc1)N(CCCl)Cc1ccccc1` (stereo unspecified), the Potency was 49.5 µM (active) and 49 µM (active).

For the molecule `O=C1CC2(CCCC2)CC(=O)N1CCCCN1CCN(c2ncccn2)CC1`, the Potency was 43.6 µM (active) and inactive.

As to `O=c1n(CC2CO2)c(=O)n(CC2CO2)c(=O)n1CC1CO1` (stereo unspecified), the Potency result is “inactive”.
